According to PubChem BioAssay (NCI):
The panel holds about 79,000 compounds, 15% with a hit somewhere; the sample as a whole holds those more often. Activity calls are given as the source filed them. Cut-off read from the data, not from the text of the source: active = growth inhibition above about 70%; inactive = the rest.

test: NCI Yeast Anticancer Drug Screen. Data for the cln2 rad14 strain (AID 165);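 note: 0% = growth equal to vehicle treated cultures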; details: S. cerevisiae cln2 rad14 strain, at 50.0 µM, active compounds read high
In short: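 Strain: cln2 rad14 yeast, altered in cell cycle control and DNA damage repair. Read-out: growth inhibition vs vehicle.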

| SMILES | growth inhibition |
| --- | --- |
| O=C1c2cccc([N+](=O)[O-])c2C(=O)c2cccc(Cl)c21 | -17.9% (inactive) |
| CCOC(=O)C(Cc1ccc(Cl)cc1)(Cc1ccc(Cl)cc1)C(=O)OCC | 6.15% (inactive) |
| Cc1cc(Cl)ccc1NC(=O)/C(=N\NC(C)(C)C)C(C#N)c1nc(-c2ccc([N+](=O)[O-])cc2)cs1 (configuration not stated) | 25.7% (inactive) |
| COC(=O)CCc1ccc(NC(=O)OC)cc1 | 11.2% (inactive) |
| CC/C(C)=N/NC(=O)c1ccc([N+](=O)[O-])cc1 | 8.6% (inactive) |
| COc1cnnc2ccccc12 | -2.35% (inactive) |
| CC/C(C)=N/NS(C)(=O)=O | 2.25% (inactive) |
| CNn1c(C)n[nH]c1=O | 20.6% (inactive) |
| O=C(NN1C(=O)C(Cl)C1c1ccccc1Cl)c1ccccc1O (configuration not stated) | -5.55% (inactive) |
| c1ccc2cc(N3CCOCC3)ccc2c1 | -19.9% (inactive) |
| CC(=O)OCC1C(=O)OCC1C(=O)N1Cc2cc3ccccc3nc2C1 (configuration not stated) | -18.9% (inactive) |
| Clc1ccc(C2=CSC3=NCCN23)cc1 | -97.3% (inactive) |
| C=C(C)C(C)(C)n1[nH]c(=O)n(-c2ccccc2)c1=O | -23.1% (inactive) |
| CN1CCN(S(=O)(=O)C(c2ccccc2)C2(O)CCCCC2)CC1 (configuration not stated) | -6.25% (inactive) |
| COc1ccc(NC(=O)C(=O)Cc2nc3ccc([N+](=O)[O-])cc3[nH]c2=O)c(OC)c1 | 3.95% (inactive) |
| COc1cc(NC(=O)CCN2CCOCC2)c2ncccc2c1 | -29.4% (inactive) |
| CSC(C1c2ccccc2N(C)C2=NC(=O)N(C)C(=O)C21Cl)S(=O)(=O)c1ccc(C)cc1 (configuration not stated) | 35.7% (inactive) |
